± gives the standard deviation of the averaged measurements.
The compounds below were run on Serratia marcescens K904 PosmB-luxCDABE reporter (pMQ747) (assay: PosmB-lux reporter fold induction (RLU/OD600 relative to no-compound control), highest over Biolog concentrations; higher = stronger reporter activation). Settings: ΔrcsB mutant CMS5177; 4 h.
Protocol: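 Serratia marcescens K904 (wild type) or its isogenic ΔrcsB mutant, carrying the Rcs-dependent PosmB-luxCDABE reporter plasmid pMQ747, was grown in LB at OD600 0.1 in Biolog Phenotype MicroArray plates PM11-20 for 4 h at 30-32°C. Each compound is present at 3-4 proprietary concentrations (not stated); per the Fig. S1 legend the value given is the highest fold over those wells. Three independent trials.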

Compound | PosmB-lux reporter fold induction
CC(C)NCC(O)COc1cccc2ccccc12 (racemic) [D,L-propranolol] (Biolog plate: PM20, well positions: B5-8) | 1.24 ± 0.19
CN[C@@H]1[C@H](O[C@H]2[C@H](O[C@H]3[C@H](O)[C@@H](O)[C@H](NC(=N)N)[C@@H](O)[C@@H]3NC(=N)N)O[C@@H](C)[C@]2(O)CO)O[C@@H](CO)[C@H](O)[C@H]1O [dihydro-streptomycin] (Biolog plate: PM19, well positions: G5-8) | 0.97 ± 0.18
CO[C@H]1C[C@H](O[C@H]2[C@H](C)[C@@H](O[C@@H]3O[C@H](C)C[C@H](N(C)C)[C@H]3O)[C@@H](C)C[C@@]3(CO3)C(=O)[C@H](C)[C@@H](O)[C@@H](C)[C@@H](C)OC(=O)[C@@H]2C)O[C@@H](C)[C@@H]1O [Oleandomycin] (Biolog plate: PM15, well positions: F5-8) | 2.18 ± 0.57
Nc1ccc(S(=O)(=O)Nc2ccc(Cl)nn2)cc1 [sulfachloro-pyridazine] (Biolog plate: PM17, well positions: C5-8) | 1.63 ± 0.15
O=C1C=C(O)C(=O)c2ccccc21 [lawsone] (Biolog plate: PM19, well positions: E9-12) | 1.14 ± 0.35
O=C([O-])c1ccccc1O.[Na+] [sodium salicylate (NSAID)] (Biolog plate: PM17, well positions: B1-4) | 2.06 ± 0.94
NCC(=O)NO [glycine hydroxamate] (Biolog plate: PM16, well positions: H1-4) | 2.02 ± 0.63
N[C@H](CO)C(=O)O [D-serine] (Biolog plate: PM17, well positions: A2-4) | 1.12 ± 0.081
C/C=C/C=C/C(=O)O [sorbic acid] (Biolog plate: PM16, well positions: H9-12) | 4.84 ± 2.9
[Cl][Fe]([Cl])[Cl] [ferric chloride] (Biolog plate: PM16, well positions: G5-8) | 1.47 ± 0.36
O=C(O)/C=C/c1ccccc1 [cinnamic acid] (Biolog plate: PM19, well positions: C9-12) | 1.17 ± 0.32
[Cl][Cu][Cl] [Cupric chloride] (Biolog plate: PM13, well positions: H1-4) | 1.06 ± 0.1
CC1(C)S[C@@H]2[C@H](NC(=O)[C@H](N)c3ccccc3)C(=O)N2[C@H]1C(=O)O [Ampicillin] (Biolog plate: PM13, well positions: A2-4) | 1.06 ± 0.25
CCN(CC)CCOC(=O)c1ccc(N)cc1 [Procaine] (Biolog plate: PM15, well positions: A2-4) | 1.04 ± 0.067
Nc1ccc(S(N)(=O)=O)cc1 [sulfanilamide] (Biolog plate: PM16, well positions: B5-8) | 1.59 ± 0.33
CC[C@H]1OC(=O)C[C@@H](O)[C@H](C)[C@@H](O[C@@H]2O[C@H](C)[C@@H](O[C@H]3C[C@@](C)(O)[C@@H](O)[C@H](C)O3)[C@H](N(C)C)[C@H]2O)[C@@H](CC=O)C[C@@H](C)C(=O)/C=C/C(C)=C/[C@@H]1CO[C@@H]1O[C@H](C)[C@@H](O)[C@@H](OC)[C@H]1OC [Tylosin] (Biolog plate: PM13, well positions: H9-12) | 4.38 ± 1.6
O=P(O)(O)OP(=O)(O)O [sodium pyrophosphate decahydrate] (Biolog plate: PM18, well positions: A5-8) | 0.615 ± 0.16
Cc1noc(NS(=O)(=O)c2ccc(N)cc2)c1C [sulfisoxazole] (Biolog plate: PM18, well positions: C5-8) | 1.5 ± 0.35
CC1(C)S[C@@H]2[C@H](NC(=O)[C@H](NC(=O)N3CCNC3=O)c3ccccc3)C(=O)N2[C@H]1C(=O)O [Azlocillin] (Biolog plate: PM13, well positions: B1-4) | 1.27 ± 0.56
C[C@@H]1O[C@@H]1P(=O)(O)O [Phosphomycin] (Biolog plate: PM16, well positions: A5-8) | 1.57 ± 0.24

Compound | PosmB-lux reporter fold induction
CC[C@H]1OC(=O)[C@H](C)[C@@H](O[C@H]2C[C@@](C)(OC)[C@@H](O)[C@H](C)O2)[C@H](C)[C@@H](O[C@@H]2O[C@H](C)C[C@H](N(C)C)[C@H]2O)[C@](C)(O)C[C@@H](C)C(=O)[C@H](C)[C@@H](O)[C@]1(C)O [Erythromycin] (Biolog plate: PM11, well positions: F5-8) | 1.46 ± 0.041
CCS(=O)(=O)CCn1c([N+](=O)[O-])cnc1C [tinidazole] (Biolog plate: PM18, well positions: F5-8) | 1 ± 0.3
O=[N+]([O-])c1ccc(-[n+]2nc(-c3ccccc3)nn2-c2ccc(I)cc2)cc1 [iodonitro tetrazolium violet] (Biolog plate: PM19, well positions: D5-8) | 0.242 ± 0.11
CO[C@@]1(NC(=O)CSCC#N)C(=O)N2C(C(=O)O)=C(CSc3nnnn3C)CS[C@@H]21 [Cefmetazole] (Biolog plate: PM15, well positions: A9-12) | 1.51 ± 0.23
CCN1CCN(C(=O)N[C@@H](C(=O)N[C@@H]2C(=O)N3C(C(=O)O)=C(CSc4nnnn4C)CS[C@H]23)c2ccc(O)cc2)C(=O)C1=O [cefoperazone] (Biolog plate: PM17, well positions: G9-12) | 1.44 ± 0.22
[Cl-].[Li+] [lithium chloride] (Biolog plate: PM17, well positions: F1-4) | 2.92 ± 1
CCn1nc(C(=O)O)c(=O)c2cc3c(cc21)OCO3 [cinoxacin] (Biolog plate: PM16, well positions: D9-12) | 16.4 ± 3.4
CCC[C@@H]1C[C@@H](C(=O)N[C@@H]([C@H]2O[C@H](SC)[C@H](O)[C@@H](O)[C@H]2O)[C@@H](C)O)N(C)C1 [Lincomycin] (Biolog plate: PM11, well positions: A9-12) | 2.28 ± 0.49
CCOc1ccc2ccccc2c1C(=O)N[C@@H]1C(=O)N2[C@@H]1SC(C)(C)[C@@H]2C(=O)O [Nafcillin] (Biolog plate: PM11, well positions: D9-12) | 1.05 ± 0.14
NC[C@H]1O[C@H](O[C@H]2[C@H](O)[C@@H](O[C@H]3O[C@H](CO)[C@@H](O)[C@H](N)[C@H]3O)[C@H](N)C[C@@H]2N)[C@H](N)C[C@@H]1O [Tobramycin] (Biolog plate: PM12, well positions: F1-4) | 1.52 ± 0.67
N.N.N.N.N.N.[Cl-].[Cl-].[Cl-].[Co+3] [hexammine cobalt (III) chloride] (Biolog plate: PM19, well positions: H1-4) | 1.35 ± 0.2
CCn1cc(C(=O)O)c(=O)c2cc(F)c(N3CCNCC3)cc21 [norfloxacin] (Biolog plate: PM16, well positions: B1-4) | 1.91 ± 0.65
[Cl-].[Cs+] [Cesium chloride] (Biolog plate: PM13, well positions: F1-4) | 1.64 ± 0.47
CO[C@@]1(NC(=O)C(C(=O)O)c2ccc(O)cc2)C(=O)N2C(C(=O)O)=C(CSc3nnnn3C)CO[C@@H]21 (stereo not given in full) [Moxalactam] (Biolog plate: PM13, well positions: H5-8) | 1.94 ± 0.81
OCC(O)CS (stereo not given) [thioglycerol] (Biolog plate: PM19, well positions: H5-8) | 1.08 ± 0.56
CCn1cc(C(=O)O)c(=O)c2cc(F)c(N3CCNC(C)C3)c(F)c21 (stereo not given) [Lomefloxacin] (Biolog plate: PM11, well positions: B9-12) | 1.19 ± 0.24
CCCCC(CC)CNC(=N)NC(=N)NCCCCCCNC(=N)NC(=N)NCC(CC)CCCC (stereo not given) [Alexidine] (Biolog plate: PM15, well positions: E1-4) | 1.92 ± 0.13
O=C(N[C@H](CO)[C@H](O)c1ccc([N+](=O)[O-])cc1)C(Cl)Cl [Chloramphenicol] (Biolog plate: PM14, well positions: F1-4) | 1.87 ± 1.1
CO/N=C(\C(=O)N[C@@H]1C(=O)N2C(C(=O)O)=C(COC(C)=O)CS[C@H]12)c1csc(N)n1 [cefotaxime] (Biolog plate: PM16, well positions: A2-4) | 1.11 ± 0.047
OB(O)O [Boric acid] (Biolog plate: PM14, well positions: C1-4) | 23.8 ± 12

Source: the supplement of paper PMC9942566
